Data taken from PubChem BioAssay (Tox21).
Records with an inconclusive call do not appear. Calls of active or inactive are those of the source. The call rests on the fitted dose curve; in most records, active means well fitted activation curve with a large enough effect in the signal ratio in the repeat runs, with a control signal flat (not every such curve was filed as active); inconclusive means weak or mixed curves, or effect the other way; inactive means no such curve, though single readings can be large or run the other way; the % refers to the signal ratio.

target: Androgen receptor (Homo sapiens) (UniProt P10275); assay: qHTS assay to identify small molecule agonists of the androgen receptor (AR) signaling pathway (AID 743036); conditions: HEK293 AR-UAS-bla GripTite, beta-lactamase FRET ratio, 16 h; series mostly up to 62.4 µM
Description: U.S. Tox21 Program National Center for Advancing Translational Sciences [NCATS] NIH Chemical Genomics Center [NCGC] U.S. Environmental Protection Agency [EPA] National Institutes of Environmental Health Sciences [NIEHS] National Toxicology Program [NTP] U.S. Food and Drug Administration [FDA] Tox21 Assay Overview: Androgen receptor (AR), a nuclear hormone receptor, plays a critical role in AR-dependent prostate cancer and other androgen related diseases. Endocrine disrupting chemicals (EDCs) and their interactions with steroid hormone receptors like AR may cause disruption of normal endocrine function as well as interfere with metabolic homeostasis, reproduction, developmental and behavioral functions. To identify the compounds that activate AR signaling, GeneBLAzer AR-UAS-bla-GripTite cell line (Invitrogen, Carlsbad, CA, USA) containing a beta-lactamase reporter gene under the control of an Upstream Activator Sequence (UAS) stably integrated into HEK293 cells was used to screen the Tox21 10K compound library.
Tox21 Assay Protocol Summary: AR-bla cells were dispensed at 2,000 cells/6 uL/well of assay medium into black wall/clear-bottom 1536-well plates using a Multidrop Combi (ThermoFisher Scientific, Waltham, MA) dispenser. After the assay plates were incubated at 37C and 5% CO2 for 4 h, 23 nL of compounds dissolved in DMSO, positive controls or DMSO only was transferred to the assay plate by a Pintool station (Kalypsys, San Diego, CA). The plates were incubated at 37C and 5% CO2 for 16 h. Then 1 uL of LiveBLAzerTM B/G FRET substrate was added using a Bioraptr Flying Reagent Dispenser (FRD) workstation (Beckman Coulter, Indianapolis, IN, USA). The plates were incubated at room temperature for 2 h, and fluorescence intensity was measured by an Envision plate reader (PerkinElmer, Shelton, CT).

Androgen receptor (Homo sapiens), sequence (P10275 whole entry, looked up): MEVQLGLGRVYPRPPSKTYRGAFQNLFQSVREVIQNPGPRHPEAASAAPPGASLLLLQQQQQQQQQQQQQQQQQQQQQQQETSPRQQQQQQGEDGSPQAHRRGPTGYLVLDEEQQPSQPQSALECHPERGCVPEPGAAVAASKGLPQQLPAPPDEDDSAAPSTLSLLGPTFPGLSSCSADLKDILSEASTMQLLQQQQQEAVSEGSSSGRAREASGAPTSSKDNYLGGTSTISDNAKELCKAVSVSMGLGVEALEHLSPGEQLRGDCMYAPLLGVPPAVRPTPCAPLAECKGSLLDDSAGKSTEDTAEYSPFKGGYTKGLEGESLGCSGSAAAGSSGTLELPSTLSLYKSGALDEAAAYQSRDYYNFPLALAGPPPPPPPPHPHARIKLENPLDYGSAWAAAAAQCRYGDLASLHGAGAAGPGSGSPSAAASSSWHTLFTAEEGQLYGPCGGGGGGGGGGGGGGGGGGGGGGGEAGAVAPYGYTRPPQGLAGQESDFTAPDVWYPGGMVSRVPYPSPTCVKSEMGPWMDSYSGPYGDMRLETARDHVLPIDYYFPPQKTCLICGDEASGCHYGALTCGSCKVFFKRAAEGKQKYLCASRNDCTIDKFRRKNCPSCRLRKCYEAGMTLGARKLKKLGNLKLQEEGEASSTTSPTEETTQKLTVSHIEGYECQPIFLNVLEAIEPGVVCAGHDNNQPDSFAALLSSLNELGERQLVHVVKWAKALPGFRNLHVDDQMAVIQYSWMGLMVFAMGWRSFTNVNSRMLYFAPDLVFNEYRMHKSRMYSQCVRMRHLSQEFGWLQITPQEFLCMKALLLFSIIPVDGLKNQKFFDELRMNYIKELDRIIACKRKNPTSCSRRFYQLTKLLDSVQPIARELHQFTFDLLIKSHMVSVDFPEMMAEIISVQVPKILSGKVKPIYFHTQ

Structure (SMILES)	outcome
Cc1ccc(C)c(OCCCC(C)(C)C(=O)O)c1	inactive
Cc1cc(=O)n(-c2ccccc2)n1C	inactive
CCCCC(CC)COC(=O)/C=C/c1ccc(OC)cc1 (stereo not given)	inactive
O=C(c1ccccc1)c1ccccc1	inactive
CC(C)(Oc1ccc(C2CC2(Cl)Cl)cc1)C(=O)O (stereo not given)	inactive
c1ccc2[nH]ccc2c1	inactive
CCCN(CCC)S(=O)(=O)c1ccc(C(=O)O)cc1	inactive
CC(C)[C@@H]1CC[C@@H](C)C[C@H]1O	inactive
C1N2CN3CN1CN(C2)C3	inactive
Cc1ccc(O)cc1	inactive
